In the library only some 9.3% were active in any assay of this set; here they are far more common.
SMN2 splice up – increases expression of the SMN2 splice variant. AID 1458. HEK293 SMN2-luciferase splicing reporter, luminescence, 30-36 h. Potency, µM (titrated, usually from 46.1 µM), inactives show at the highest dose activity change, positive = activation, usual class: activators. 210,000 tested, 2.8% active; further: % of control where 0% means no effect; nearly all actives have a fitted effect of over 55% in size
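HEK293 cells carry an SMN2 minigene-luciferase reporter in which exon 7 inclusion puts luciferase in frame. Cells were seeded at 2000 cells/well, attached for 10-12 hours, then exposed to compounds for 30-36 hours at 37C before ONE-Glo luminescence.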
ELG1 DNA repair – ELG1-dependent DNA repair inhibition; 330,000 tested, 2.3% active; Potency, µM (series often up to 46.1 µM), for the others: at the top dose activity change, negative = inhibition, usual class: inhibitors; HEK293T ELG1-luciferase reporter, luminescence, 16 h; DNA damage induced by 5-fluorouridine; further: on the % scale 0 is the no-effect control and ±100 the full control effect; nearly all actives have a fitted effect of over 55% in size
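DMSO vehicle served as the neutral condition. Each well held 2,000 cells given 5-fluorouridine plus compound; after 16 hr at 37 °C/5% CO2, ONE-Glo was added and luciferase measured 30 min later.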
ELG1 genotoxic – genotoxicity induction in ELG1-luciferase HEK293T cells; HEK293T ELG1-luciferase reporter, luminescence, 16 h; Potency, µM (doses to about 46 µM), for the others: top-dose activity change, positive = activation, actives largely listed as activators; 330,000 tested, 1.3% active; further: % of control where 0% means no effect; nearly all actives have a fitted effect of over 60% in size
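ELG1-luciferase HEK293T cells, 2,000/well; compound pinned in; 16 hr, 37 °C, 5% CO2; ONE-Glo, 30 min RT; luminescence on CCD imager.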
Rab9 prom act – Rab9 promoter activation | 320,000 tested, 2.8% active | Potency, µM (top dose mostly 9.22 µM), for inactives: at the highest dose activation, negative = inhibition, most hits filed as activators | AID 485297 | Huh7 Rab9 promoter-luciferase reporter, luminescence, 24 h; further: % of control where 0% means no effect; nearly all actives have a fitted effect of over 60% in size
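Stable Rab9-luc Huh7, 1500 cells/well, 2 h settle; cmpd in DMSO, 24 h, 37 °C/5% CO2; luciferase reagent 10 min RT; luminescence.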
NPC1 promoter act – activators of NPC1 promoter. 320,000 tested, 2.4% active. Potency, µM (series often up to 9.22 µM), inactives show at the highest dose activation, actives largely listed as activators. Huh7 NPC1 promoter luciferase reporter, 24 h. AID 485313; further: % of control where 0% means no effect; nearly all actives have a fitted effect of over 60% in size
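Huh7 reporter cells (NPC1 promoter driving luciferase) are dosed with compound for 24 h at 37 °C, 5% CO2; luciferase detection reagent is then added and luminescence measured after 10 min at ambient temperature.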
FLuc counter – inhibits or activates purified firefly luciferase, miR-21 counter-screen | purified FLuc, Km substrates, luminescence inhibition | Potency, µM (doses to about 57.5 µM), without a hit: at the top dose activity change, negative = inhibition, hits mostly inhibitors | P08659 | 360,000 tested, 6.9% active;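 further: plate controls were vehicle for no effect and reference inhibitor for full effect; nearly all actives have a fitted effect of over 55% in size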
Target sequence (P08659 whole entry, looked up): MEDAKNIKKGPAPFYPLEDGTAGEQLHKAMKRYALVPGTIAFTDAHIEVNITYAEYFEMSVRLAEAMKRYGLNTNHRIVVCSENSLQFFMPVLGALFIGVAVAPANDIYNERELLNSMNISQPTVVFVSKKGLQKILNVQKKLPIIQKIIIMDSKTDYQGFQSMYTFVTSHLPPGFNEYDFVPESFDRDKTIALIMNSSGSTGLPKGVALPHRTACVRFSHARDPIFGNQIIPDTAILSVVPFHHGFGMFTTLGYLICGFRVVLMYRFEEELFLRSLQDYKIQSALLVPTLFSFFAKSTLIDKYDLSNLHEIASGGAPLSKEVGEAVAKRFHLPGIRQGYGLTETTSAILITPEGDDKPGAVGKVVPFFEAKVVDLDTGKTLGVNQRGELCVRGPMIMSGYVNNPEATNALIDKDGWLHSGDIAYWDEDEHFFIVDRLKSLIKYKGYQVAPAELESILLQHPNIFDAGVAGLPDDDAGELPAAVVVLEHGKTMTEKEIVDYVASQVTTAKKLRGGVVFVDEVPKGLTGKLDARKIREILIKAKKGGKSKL
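Biochemical qHTS of compounds, final roughly 60 µM downward over six points, against 10 nM purified firefly luciferase using Km concentrations of substrates (10 uM D-luciferin, 10 uM ATP) in Tris acetate pH 7.5 buffer; luminescence output.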
Starred values were filed as active, the others as inactive; ? = inconclusive; · = not tested or not shown; [ ] = remark or other dose. The call rests on the fitted dose curve; in most records, active means well fitted curve in the direction sought with a large enough effect; inconclusive means small, poorly fitted or top-dose-only effect, or another doubt; inactive means no such curve, though single readings can be large; an effect the other way counts as inactive or inconclusive. Potency means the concentration at half of the fitted maximal effect.

SMILES	SMN2 splice up	ELG1 DNA repair	ELG1 genotoxic	Rab9 prom act	NPC1 promoter act	FLuc counter
O=C(NP(=O)(N1CCOCC1)N1CCOCC1)C1=C(N2CCOCC2)/C(=C\c2ccccc2)CC1	5%	8%	4%	-2%	0%	-20%
O=C(Nc1cccc(O)c1)c1cccc(C(=O)Nc2cccc(O)c2)c1	·	-6%	-2%	2%	8%	?
CSc1nc(-c2ccc(Cl)cc2)nn1S(=O)(=O)c1ccc(Cl)cc1	11µM*	?	?	3.5µM*	26%	-19%
CC1CCCC(C)N1C(=O)c1cc(-c2ccc3c(c2)OCO3)on1 (stereo unspecified)	·	?	-1%	2µM*	2µM*	11µM*
COc1ccc(/C=N/Nc2nn3cnnc3c3ccccc23)cc1	·	?	-15%	5%	5%	?
CCc1ccc(C(=O)C(C)OC(=O)Cc2n[nH]c(=O)c3ccccc23)cc1 (stereo unspecified)	·	-21%	-4%	4%	-22%	2%
O=C(NCCSc1ccccn1)c1ccc(Cl)cc1	2.2µM*	?	?	0.63µM*	0.63µM*	3.4µM*
CCc1ccc(NC(=O)CN2CCCN(S(=O)(=O)c3ccc(F)cc3)CC2)cc1	·	?	-14%	3%	1%	2%
N#C/C(=C/c1ccc(N2CCOCC2)o1)c1nc2ccccc2[nH]1	2µM*	?	2.3µM*	1µM*	3.5µM*	0.54µM*
COc1ccccc1-c1cn[nH]c1-c1ccc(OCc2ccccc2)cc1O	·	?	0%	-10%	-3%	-5%
Cc1ccc(OCc2nc3ccccc3[nH]2)cc1	3.5µM*	?	?	0.63µM*	1.4µM*	1.3µM*
c1ccc(N2OCC3Cn4c(nc5ccccc54)C32)cc1 (stereo unspecified)	·	?	16%	5%	8%	19µM*
Cc1ccc(-c2nn(-c3ccccc3)cc2C(=O)NCCCN2CCOCC2)cc1	·	-1%	1%	5%	9%	?
O=C(COc1ccc(Br)cc1)Nc1ccncc1	8%	-21%	0%	1%	-3%	?
O=C(Nc1ccc2ccccc2c1)c1ccccc1O	·	?	0.23µM*	3.5µM*	4µM*	0.3µM*
COc1ccc2c(c1)CCc1c(C(=O)Nc3ccccc3C(F)(F)F)noc1-2	20%	·	·	·	·	0%
CCOC(=O)c1[nH]c(C)c(C(=O)NCc2ccc(C)cc2)c1C	11%	-2%	1%	-2%	-1%	3%
COc1ccccc1C(=O)NNC(=O)c1ccc2ccccc2c1	·	18%	9%	5%	1%	12µM*
CCOC(=O)c1c(NC(=O)C2CC(Cl)=CCC2C(=O)O)sc2c1CCCCC2 (stereo unspecified)	·	-4%	0%	-5%	0%	5%
CCOc1ccc(CN(C)C(C)C(=O)Nc2ccc([N+](=O)[O-])cc2Cl)cc1OC (stereo unspecified)	-26%	15µM*	-1%	-4%	0%	2%
Cc1ccc(Nc2cc(-n3cccn3)ncn2)c(C)c1	24%	?	7.3µM*	2.5µM*	3.5µM*	11µM*
N/C(=N\OC(=O)CCCN1C(=O)c2ccccc2C1=O)c1ccccn1	9%	5%	0%	?	0%	-5%
Cc1ccc(-c2cn(-c3ccc(Cl)cc3)c(S(=O)(=O)CC(=O)Nc3ccccc3)n2)cc1	3.2µM*	·	·	·	·	?
CN(C)C(=O)COc1ncnc2sc(-c3ccccc3)cc12	·	?	?	27%	21%	?
CC1(C)C[C@](C)(C(=O)c2ccccc2)C=C1c1ccccc1	-5%	·	·	·	·	·
CCNC(=O)/C(C#N)=C/c1c(N2CCN(C)CC2)nc2c(C)cccn2c1=O	·	0%	-2%	1%	-1%	-1%
Cc1cccc(Nc2nc(N)nc(CSC(=S)N3CCOCC3)n2)c1	·	28%	17%	?	?	-4%

Compound activity (PubChem)
